Several values for one entry are separate records, joined by “and”; a condition that tells them apart may be missing. Identical values can stand only once. Inconclusive results are not listed. Activity calls are given as the source filed them. Unless noted, calls come from the whole dose curve; as a rule, active = well fitted curve in the direction sought with a large enough effect; inconclusive = small, poorly fitted or top-dose-only effect, or another doubt; inactive = no such curve, though single readings can be large; an effect the other way counts as inactive or inconclusive.
Assays:
[1] = Cellular Toxicity (caspase-3) HepG2 (AID 654); conditions: HepG2 caspase-3 activation, luminescence, 0% = DMSO only, 100% = tamoxifen; series mostly up to 92.2 µM;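 note: cells exposed to compound for 16 hours before reading; 0% = DMSO alone and 100% = caspase signal from 100 µM tamoxifen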
Summary of the method: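 qHTS, HepG2, 1500 cells/well, complete medium; cpd 16 h 37 °C; Caspase-Glo 3/7, 20 min RT; lum. Norm: DMSO vs 100 uM tamoxifen; AC50 Hill fit.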

[2] = Cellular Toxicity (caspase-3) Jurkat (AID 655); conditions: Jurkat caspase-3 activation, luminescence, DMSO = 0%, tamoxifen = 100%; series mostly up to 92.2 µM;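 note: cells exposed to compound for 16 h at 37 °C before reading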
Summary of the method: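 Caspase 3/7 activation is scored as increased luminescence in Jurkat cells cultured with compound for 16 hours in complete medium. AC50 values come from Hill fits of qHTS concentration-response data normalized to DMSO and 100 uM tamoxifen controls.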

[3] = Cellular Toxicity (caspase-3) HUV-EC-C (AID 656); conditions: HUV-EC-C cells, caspase-3 activation (apoptosis), vehicle = 0, 100 µM tamoxifen = 100%; series mostly up to 92.2 µM
Summary of the method: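 Read-out: luminescence proportional to caspase 3/7 activity, measured 20 min after adding Caspase-Glo 3/7 reagent. Cells (HUV-EC-C) had received compound for 16 hr at 37°C. Increases relative to DMSO and 100 uM tamoxifen gave concentration-response AC50 values.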

[4] = Cellular Toxicity (caspase-3) SHSY5Y (AID 657); conditions: SH-SY5Y caspase-3 activation, DMSO zero, 10 µM staurosporine = 100%; series mostly up to 91.7 µM
Summary of the method: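 Cells plated and incubated 5 h at 37 °C, dosed over a concentration range, incubated 16 h, then given Caspase-Glo 3/7 reagent for 1 h at room temperature before luminescence reading. Staurosporine (10 uM) defined full stimulation.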

[5] = Cellular Toxicity (caspase-3) BJ (AID 658); conditions: BJ fibroblasts, luminescence, normalized: DMSO 0%, staurosporine 100%; series mostly up to 91.7 µM
Summary of the method: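 Luminescent aminoluciferin-substrate cleavage reports caspase 3/7 activity in normal human BJ fibroblasts after 16 hr compound exposure at 37 °C. Normalized to DMSO (basal) and 10 uM staurosporine (100%); AC50 from Hill fit of concentration-response.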

[6] = Cellular Toxicity (caspase-3) MRC-5 (AID 659); conditions: MRC-5 cells, luminescence, normalized: DMSO 0%, 10 µM staurosporine 100%; series mostly up to 91.7 µM
Summary of the method: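 Luminescence from caspase-cleaved aminoluciferin substrate (Caspase-Glo 3/7, 1 hr RT) reports caspase 3/7 activity in MRC-5 lung fibroblasts after 16 hr compound exposure. Normalized to DMSO basal and 10 uM staurosporine as 100%; AC50 from Hill fits.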

[7] = Cellular Toxicity (caspase-3) SK-N-SH (AID 661); conditions: SK-N-SH caspase-3 activation, qHTS, DMSO as zero, staurosporine as full; series mostly up to 91.7 µM
Summary of the method: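 Caspase 3/7 activation is measured as a luminescence increase from aminoluciferin released by substrate cleavage in SK-N-SH cells after 16 hr compound treatment; values are AC50 from concentration-response curves.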

[8] = Cellular Toxicity (caspase-3) H-4-II-E (AID 663); conditions: H-4-II-E rat hepatoma, scaled: DMSO 0%, 100 µM tamoxifen 100%; series mostly up to 92.2 µM;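 note: cells exposed to compound for 16 hr before readout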
Summary of the method: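 Luminescence from caspase-cleaved aminoluciferin substrate, read 20 min after reagent addition, reports caspase 3/7 activation in rat H-4-II-E cells after 16 hr compound exposure. Normalized to DMSO (basal) and 100 uM tamoxifen (100%); AC50 from Hill fits.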

[9] = Cellular Toxicity (caspase-3) Hek293 (AID 664); conditions: HEK293 caspase-3 activation, DMSO = 0%, 100 µM tamoxifen = 100%; series mostly up to 92.2 µM;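 note: cells exposed to compound for 16 h at 37 °C before readout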
Summary of the method: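 Activation of caspase-3/7 is measured as increased luminescence from cleaved peptide-aminoluciferin substrate in HEK293 cells treated 16 hours at 37 °C. AC50 values come from Hill-equation fits of concentration-response data.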

[10] = Cellular Toxicity (caspase-3) N2a (AID 665); conditions: N2a cells, luminescence, normalized: DMSO 0%, 10 µM staurosporine 100%; series mostly up to 92.2 µM;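 note: compound exposure lasted 16 h at 37 °C before readout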
Summary of the method: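 Plated mouse neuroblastoma N2a cells received titrated compounds for 16 h in complete medium. Caspase activity was then detected with a peptide-aminoluciferin luminescent reagent.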

[11] = Cellular Toxicity (caspase-3) NIH 3T3 (AID 666); conditions: NIH 3T3 caspase-3 activation, apoptosis/toxicity, 0% DMSO, 100% is 100 µM tamoxifen; series mostly up to 92.2 µM;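 note: 0% = DMSO basal and 100% = 100 µM tamoxifen stimulation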
Summary of the method: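 Concentration-response qHTS in NIH 3T3 mouse fibroblasts scores caspase-3/7 activation as rising luminescence after 16 hr compound exposure. Signals are scaled between DMSO-only and 100 uM tamoxifen.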

[12] = Cellular Toxicity (caspase-3) Renal Proximal Tubule (AID 667); conditions: renal proximal tubule cells; series mostly up to 91.7 µM;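 note: cells exposed to compound for 16 hours at 37 °C before detection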
Summary of the method: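 In qHTS format, rat primary proximal tubule cells seeded at 1000 per well are exposed to compounds for 16 hours at 37 °C. An increase in Caspase-Glo 3/7 luminescence indicates caspase activation.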

[13] = Cell Viability - LYMP2-001 (AID 921); conditions: LYMP2-001 lymphoblastoid cell viability; series mostly up to 92.2 µM;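 note: cells exposed to compound for 24 h at 37 °C; 0% = DMSO only and full inhibition = tetraoctylammonium bromide control wells; nearly all actives have a fitted effect of over 70% in size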
Summary of the method: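 qHTS, 1536-well; lymphoblastoid cells, 24 hr compound, 37 C; ATP by CellTiter-Glo, 30 min RT; luminescence; Hill-fit AC50.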

[14] = target: Nuclear receptor ROR-gamma (Homo sapiens) (UniProt P51449); assay: qHTS assay for small molecule antagonists of the retinoid-related orphan receptor gamma (ROR-gamma) signaling pathway (AID 651802); conditions: ROR-gamma antagonist cell reporter assay; series mostly up to 92.2 µM;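 note: CHO cells with doxycycline-induced ROR-gamma expression; % is set by controls: 0 for no effect and ±100 for the full control effect; nearly all actives have a fitted effect of over 60% in size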
Summary of the method: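 Antagonism is scored as a fall in luminescence from a RORE-luciferase reporter in CHO cells expressing ROR under a TET-inducible promoter, measured 16hr after doxycycline induction in the presence of compound.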

[15] = qHTS assay for small molecule agonists of the antioxidant response element (ARE) signaling pathway measured by Nrf2-dependant transcriptional activity (AID 720636; active = well fitted curve in the direction sought with a large enough effect in the repeat runs; an effect the other way counts as inactive or inconclusive;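 note: HepG2 cells with an ARE-driven luciferase reporter; % of control where 0% means no effect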); conditions: ARE-luc HepG2, Nrf2 luciferase reporter, 16 h; series mostly up to 92.4 µM
Summary of the method: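 In HepG2 cells engineered with an Nrf2-responsive luciferase gene, ARE induction was quantified as luminescence after 16 hr compound treatment at 37 C.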

[16] = qHTS assay for small molecule antagonists of the retinoid-related orphan receptor gamma (ROR-gamma) signaling pathway - cell viability counter screen (AID 720652; active = well fitted curve in the direction sought with a large enough effect in the repeat runs; an effect the other way counts as inactive or inconclusive;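 note: CHO reporter cells with doxycycline-induced ROR-gamma expression; compound exposure lasted 16 hr before ATP read; % is set by controls: 0 for no effect and ±100 for the full control effect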); conditions: RORgamma reporter cell line viability counter screen; series mostly up to 92.2 µM
Summary of the method: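 Cytotoxicity is quantified via intracellular ATP (CellTiter-Glo luminescence) in doxycycline-induced CHO ROR response element-luciferase reporter cells treated with compound for 16 hr at 37 C, 5% CO2.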

[17] = qHTS assay for small molecule agonists of the antioxidant response element (ARE) signaling pathway measured by Nrf2-dependant transcriptional activity - cell viability counter screen (AID 720653; active = well fitted curve in the direction sought with a large enough effect in the repeat runs; an effect the other way counts as inactive or inconclusive; note: % is set by controls: 0 for no effect and ±100 for the full control effect); conditions: ARE-bla HepG2 viability, CellTiter-Glo ATP luminescence, 16 h; max response: stronger effect = lower value
Summary of the method: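 ARE-bla HepG2 cells (2,000/well) rested 5 hrs at 37C/5% CO2, then exposed to compounds in DMSO for 16 hrs. Viability was read in the same wells as intracellular ATP by luminescence, 30 min at room temperature after reagent addition.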

[18] = qHTS assay for cell viability of HEK293 cells (AID 743288); conditions: ATP luminescence (CellTiter-Glo), 18 h; max response: stronger effect = lower value; note: % is set by controls: 0 for no effect and ±100 for the full control effect; nearly all actives have a fitted effect of over 50% in size
Summary of the method: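 The Tox21 protocol used parental HEK293 cells treated for 18 h at 37 C with compounds delivered by pintool; ATP-coupled luminescence after 30 min at room temperature gave viability.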

[19] = qHTS assay for cell viability of the p53RE-bla HCT-116 cell line (AID 743292); conditions: p53RE-bla HCT-116 viability, ATP luminescence, 16 h; series mostly up to 95 µM; note: % is set by controls: 0 for no effect and ±100 for the full control effect; nearly all actives have a fitted effect of over 55% in size
Summary of the method: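 Intracellular ATP of p53RE-bla HCT-116 cells measured by luciferase luminescence following 16 h compound incubation at 37 C; DMSO-only wells served as vehicle controls.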

[20] = qHTS assay for small molecule activators of the human pregnane X receptor (PXR) signaling pathway (AID 720659; call rule not given here; note: 0% is about no effect); conditions: DPX-2 HepG2 CYP3A4-luciferase, 24 h; series mostly up to 92.3 µM

Nuclear receptor ROR-gamma (Homo sapiens), sequence (P51449 whole entry, looked up): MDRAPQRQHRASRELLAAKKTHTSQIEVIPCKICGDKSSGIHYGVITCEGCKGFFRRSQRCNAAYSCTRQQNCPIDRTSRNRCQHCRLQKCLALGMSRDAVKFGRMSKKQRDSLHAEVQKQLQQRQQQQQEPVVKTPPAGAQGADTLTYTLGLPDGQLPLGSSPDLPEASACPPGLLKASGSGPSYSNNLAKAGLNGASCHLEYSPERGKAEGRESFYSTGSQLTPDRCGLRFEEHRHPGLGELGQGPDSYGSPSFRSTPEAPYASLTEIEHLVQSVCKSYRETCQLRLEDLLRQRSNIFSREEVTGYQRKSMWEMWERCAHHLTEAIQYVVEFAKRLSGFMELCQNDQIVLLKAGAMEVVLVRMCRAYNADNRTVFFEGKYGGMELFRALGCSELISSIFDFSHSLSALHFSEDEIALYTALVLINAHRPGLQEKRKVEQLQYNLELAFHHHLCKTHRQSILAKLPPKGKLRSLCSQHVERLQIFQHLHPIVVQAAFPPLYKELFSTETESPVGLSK

Cc1ccccc1O
inactive: outcome [1] | outcome [2] | outcome [3] | outcome [4] | outcome [5] | outcome [6] | outcome [7] | outcome [8] | outcome [9] | outcome [10] | outcome [11] | outcome [12] | outcome [13] | Potency [14] | Potency [15] | outcome [16] | max response [17] -2.37% and 9.1% | max response [18] -5.04% and -4.42% | outcome [19] | outcome [20]
